# Tests used:
# CHO = assay: % viability of CHO cells (MTT); higher = less toxic; conditions: 48 h
# In short: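 CHO cells seeded at 10^6 cells/well were exposed to compound at 2 or 20 µM for 48 h. Survival, as percent of untreated cells, was measured with the colorimetric tetrazolium (MTT) assay.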
# HepG2-A16-CD81 = assay: % inhibition of HepG2 viability (CellTiter-Glo); higher = more toxic; conditions: 5 µM;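 further: HepG2-A16-CD81 hepatoma cells plated as in the liver-stage assay but without sporozoites, with DMSO wells as negative and 25 µM puromycin as positive control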
# [1] = test system: Plasmodium falciparum NF54 stage IV/V gametocytes; assay: % inhibition of gametocyte viability (PrestoBlue); higher = more inhibition; conditions: 48 h
# In short: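 Compound was tested at 1 or 5 µM against Stage IV/V NF54 gametocytes plated at 100 µL/well (2% gametocytaemia, 5% haematocrit). After 48 h of stationary, hypoxic incubation at 37 °C, 10 µL PrestoBlue was added for 2 h before reading 612 nm fluorescence from 70 µL of transferred supernatant. Gametocyte viability inhibition, as a percentage, was scaled against vehicle and kill controls from a single run.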
# [2] = test system: Plasmodium falciparum NF54 asexual blood stage; assay: % inhibition of asexual blood stage proliferation (pLDH); higher = more inhibition; conditions: 72 h
# In short: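 In 96-well plates, compound at 2 or 20 µM was added to Plasmodium falciparum NF54 ring-stage cultures (1% haematocrit, 2% parasitaemia). Plates were incubated for 72 h at 37 °C in 4% CO2, 3% O2 and 93% N2, and survival was then read at 620 nm using the parasite lactate dehydrogenase assay. Inhibition of asexual proliferation, expressed as a percentage, was normalised to controls.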
# [3] = test system: Plasmodium falciparum NF54 stage IV/V gametocytes; assay: % inhibition of gametocyte viability (ATP bioluminescence); higher = more inhibition; conditions: 24 h
# In short: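 Density gradients were used to enrich stage IV/V NF54 gametocytes, which were then seeded into 96-well plates at 30,000 per well with compound at 1 or 5 µM. The plates were incubated at 37 °C for 24 h, and ATP was measured with the Promega BacTiter Glo bioluminescence system. Percent inhibition of gametocyte viability was normalised to the plate controls from a single run.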
# [4] = test system: Plasmodium falciparum NF54 stage IV/V gametocytes; assay: % inhibition of gametocyte viability (luciferase reporter); higher = more inhibition; conditions: 48 h
# In short: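 Luminescence from 30 µL lysate combined with 30 µL Promega luciferin substrate was recorded on a GloMax-Multi+ reader using 10 s integration. The lysate came from stage IV/V NF54-Pfs16-GFP-Luc gametocytes (2% gametocytaemia, 2% haematocrit) held with compound at 1 or 5 µM for 48 h at 37 °C under stationary, hypoxic conditions. Percent inhibition was normalised against controls run once.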
Compound,% viability of CHO cells (CHO; 2 µM),% viability of CHO cells (CHO; 20 µM),% inhibition of HepG2 viability (HepG2-A16-CD81),% inhibition of gametocyte viability ([1]; 1 µM),% inhibition of gametocyte viability ([1]; 5 µM),% inhibition of asexual blood stage proliferation ([2]; 2 µM),% inhibition of asexual blood stage proliferation ([2]; 20 µM),% inhibition of gametocyte viability ([3]; 1 µM),% inhibition of gametocyte viability ([3]; 5 µM),% inhibition of gametocyte viability ([4]; 1 µM),% inhibition of gametocyte viability ([4]; 5 µM)
O=C(Cc1ccccc1F)Nc1nc2ccccc2[nH]1,104%,87.3%,7.61%,5.47%,21.8%,37.1%,29.8%,< 0%,< 0%,< 0%,< 0%
O=[N+]([O-])c1ccc2c(CCc3c[nH]c4ccccc34)c[nH]c2c1,101%,143%,0.942%,< 0%,28%,61.5%,92.7%,< 0%,< 0%,< 0%,< 0%
CCC(C)(C)c1ccc(CC(C)CN2C[C@@H](C)O[C@@H](C)C2)cc1 (stereo not given in full),100%,124%,-1.79%,< 0%,4.53%,89.6%,82%,< 0%,< 0%,< 0%,< 0%
CCCNc1ccc(S(=O)(=O)Nc2cc(C)on2)cc1,93.3%,116%,-1.94%,-0.214%,6.51%,1.93%,-9.2%,0.832%,< 0%,< 0%,< 0%
C[C@H]1[C@@H](c2cccc(C(F)(F)F)c2)OC(=O)N1C(=O)NCc1cncc2ccccc12,93.8%,118%,12.1%,< 0%,27.7%,-2.37%,30.8%,< 0%,< 0%,< 0%,< 0%
